Experiment [1] concerns the target Hepatocyte nuclear factor 4-alpha (Homo sapiens) (UniProt P41235). Description: ATG_HNF4a_TRANS: Attagene TRANS-FACTORIAL HepG2 Assay for human Hepatocyte Nuclear Factor 4 alpha (HNF4a) (AID 2282982; active means hit-call score of the fitted dose curve at least 0.9, where 1 is the maximum). The note with it: HepG2 HNF4a transactivation reporter, mRNA readout. A digest of the protocol:
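Transfected HepG2 reporter cells are dosed for 24 h; reporter RNA is reverse-transcribed, amplified, fluorescently labelled and HpaI-digested before CE sizing. Positive-direction fit against DMSO.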

A short description of experiment [2]: ATG_M_06_TRANS: Attagene TRANS-FACTORIAL HepG2 Assay for M06 Transcription Factor (Internal Marker) (AID 2282983; active means hit-call score of the fitted dose curve at least 0.9, where 1 is the maximum). The note with it: HepG2 Attagene TRANS M06 internal marker reporter. A digest of the protocol: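 After a 24 h chemical treatment of transfected HepG2, RNA underwent DNase I treatment, reverse transcription and reporter-specific PCR; labelled, HpaI-digested products were sized by capillary electrophoresis. Signal increase relative to DMSO defined activity.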

The nature of experiment [3]: ATG_M_32_TRANS: Attagene TRANS-FACTORIAL HepG2 Assay for M32 Transcription Factor (Internal Marker) (AID 2282984; active means hit-call score of the fitted dose curve at least 0.9, where 1 is the maximum;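 further: transcript level of a background control reporter unit measured by RT-PCR and capillary electrophoresis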). The note with it: HepG2 Attagene TRANS M32 internal marker reporter. In outline:
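Using transiently transfected HepG2 cells exposed to test chemicals for 24 h, reporter transcripts are converted to labelled cDNA fragments and quantified by capillary electrophoresis. DMSO defines the activity baseline.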

Experiment [4] concerns the target Nuclear receptor subfamily 4 group A member 2 (Homo sapiens) (UniProt P43354). Description: ATG_NURR1_TRANS: Attagene TRANS-FACTORIAL HepG2 Assay for human Nuclear Receptor Related Protein 1 (NURR1) (AID 2282985; active means hit-call score of the fitted dose curve at least 0.9, where 1 is the maximum). The following applies: HepG2 Attagene TRANS reporter, mRNA readout. A digest of the protocol: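 Cells: HepG2, transiently transfected. Exposure: 24 h. Detection: fluorescence of labelled RT-PCR products separated by capillary electrophoresis; upward fit versus DMSO.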

Experiment [5] concerns the target Transcriptional activator Myb (Homo sapiens) (UniProt P10242). Description: ATG_Myb_CIS: Attagene CIS-FACTORIAL HepG2 Assay for human Myeloblastosis (Myb) Proto-Oncogene Transcription Factor (AID 2282986). The following applies: HepG2 Attagene CIS-FACTORIAL Myb reporter transcription; actives raise or lower the signal. In outline:
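Multiplexed cis-reporter system in HepG2: transient transfection, 24 h treatment, mRNA readout by RT-PCR and capillary electrophoresis. Both increases and decreases are scored versus DMSO negative control.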

For experiment [6], the target named is Nuclear respiratory factor 1 (Homo sapiens) (UniProt Q16656). Description: ATG_NRF1_CIS: Attagene CIS-FACTORIAL HepG2 Assay for human Nuclear Respiratory Factor 1 (NRF1) Orphan Gene (AID 2282987). The following applies: HepG2 NRF1 cis-element reporter, Attagene multiplex; actives raise or lower the signal. A digest of the protocol:
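Endogenous factor activity was captured via cis-element-driven reporter transcripts in HepG2 cells. Following 24 h chemical treatment, transcripts were quantified by RT-PCR and capillary electrophoresis.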

Experiment [7] is described as follows: ATG_NFI_CIS: Attagene CIS-FACTORIAL HepG2 Assay for human Nuclear Factor I (NFI) (AID 2282989). The following applies: HepG2 cis-regulatory reporter, NFI response element transcription; actives raise or lower the signal. A digest of the protocol:
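Transfected HepG2 liver cells, exposed 24 h, supplied total RNA for oligo(dT) reverse transcription and reporter-specific PCR. Labelled, HpaI-cut fragments were sized by capillary electrophoresis; DMSO set the baseline for bidirectional fitting.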

Experiment [8] addresses Myc proto-oncogene protein (Homo sapiens) (UniProt P01106). Description: ATG_Myc_CIS: Attagene CIS-FACTORIAL HepG2 Assay for human Myelocytomatosis (Myc) Proto-Oncogene Transcription Factor (AID 2282990). The following applies: HepG2, Attagene cis-reporter transcription factor activity; actives raise or lower the signal. In outline: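 HepG2, transient MRTU transfection (cis promoters, endogenous TFs); 24 h dosing; TriZol RNA → oligo(dT) RT → PCR → 6-FAM primer extension → HpaI cut → CE. Bidirectional fit vs DMSO.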

The nature of experiment [9]: ATG_NF_kB_CIS: Attagene CIS-FACTORIAL HepG2 Assay for human Nuclear Factor Kappa B (NF-kB) (AID 2282991). The following applies: HepG2 Attagene cis-factorial NF-kB reporter mRNA; actives raise or lower the signal. A digest of the protocol:
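After 24 h compound incubation, transfected HepG2 cells yield total RNA; reporter cDNA is PCR-amplified, end-labelled with 6-FAM, HpaI-digested and analysed on a genetic analyser. Endogenous factor activity, DMSO-referenced bidirectional fit.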

Experiment [10] is described as follows: ATG_NRF2_ARE_CIS: Attagene CIS-FACTORIAL HepG2 Assay for human Nuclear Factor Erythroid 2 Related Factor 2 (NFR2) response to Antioxidant Response Elements (ARE) (AID 2282992).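 On AC50: reporter mRNA level measured by RT-PCR and capillary electrophoresis fluorescence.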 The following applies: HepG2 Attagene ARE/NRF2 reporter, transcription factor activity; actives raise or lower the signal. A digest of the protocol:
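Cis-factorial assay: transfected HepG2 reporter library, 24 h dosing, mRNA readout via RT-PCR/CE; DMSO-referenced bidirectional analysis.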

Experiment [11] can be described thus: ATG_Oct_MLP_CIS: Attagene CIS-FACTORIAL HepG2 Assay for human Octamer-Binding Transcription Factor (Oct) (AID 2282993). The following applies: HepG2 Attagene cis-factorial Oct reporter, mRNA; actives raise or lower the signal. A digest of the protocol: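 Using HepG2 cells bearing transfected cis-reporter constructs, mRNA induction was read after 24 h by fluorescent RT-PCR and capillary electrophoresis, with DMSO defining baseline for gain- or loss-of-signal fits.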

Experiment [12] has as its target Cellular tumor antigen p53 (Homo sapiens) (UniProt P04637). Description: ATG_p53_CIS: Attagene CIS-FACTORIAL HepG2 Assay for human p53 Transcription Factor (AID 2282994). The note with it: HepG2 p53 cis-element reporter, Attagene mRNA; actives raise or lower the signal. In outline: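 Using HepG2 hepatoma cells carrying cis-acting multiplexed reporters, mRNA induction is detected after a 24 h exposure. Gain- and loss-of-signal responses are fitted relative to DMSO-treated cells.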

Experiment [13] in a line: BSK_3C_TissueFactor: BioMAP Diversity Plus: 3C Assay for Tissue Factor Biomarker Activity (AID 2282997). The following applies: BioMAP 3C HUVEC, tissue factor biomarker readout; actives raise or lower the signal. In outline: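 Human vascular primary cells (umbilical vein endothelium) received test chemical; Tissue Factor was determined by ELISA at 24 h, and both gain and loss of signal versus DMSO were fitted.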

Experiment [14] is described as follows: BSK_3C_uPAR: BioMAP Diversity Plus: 3C Assay for Urokinase-type plasminogen activator receptor (uPAR) Biomarker Activity (AID 2282998). The note with it: BioMAP 3C HUVEC, uPAR biomarker ELISA; actives raise or lower the signal. In outline:
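In this endothelial cell-based assay, human umbilical vein primary cells were treated with chemicals and harvested at 24 h. uPAR was quantified using ELISA, with gains or losses fitted relative to DMSO controls.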
On the technique in general: An ELISA detects its analyte on a solid surface through an enzyme-linked reagent.

A short description of experiment [15]: BSK_3C_VCAM1: BioMAP Diversity Plus: 3C Assay for Vascular cell adhesion molecule 1 (VCAM1) Biomarker Activity (AID 2282999). The note with it: BioMAP 3C HUVEC, VCAM1 ELISA, cytokine-stimulated; actives raise or lower the signal. A digest of the protocol:
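Endothelial cells from human umbilical vein are treated with test chemical. At 24 h, VCAM-1 is measured by ELISA, and responses in either direction are fitted relative to DMSO.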

The target of experiment [16] is Oxysterols receptor LXR-beta (Homo sapiens) (UniProt P55055). Description: ATG_LXRb_TRANS: Attagene TRANS-FACTORIAL HepG2 Assay for human Liver X Receptor beta (LXRb) (AID 2282981; active means hit-call score of the fitted dose curve at least 0.9, where 1 is the maximum). The note with it: HepG2 Attagene TRANS GAL4-LXRb reporter, mRNA. In outline:
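Cells: HepG2, transiently transfected with GAL4-UAS reporter units plus LXRb-Gal4 fusion. Treatment: 24 h. Detection: reporter mRNA by RT-PCR, 6-FAM labelling, HpaI digestion, capillary electrophoresis.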

The target in experiment [17] is Bile acid receptor (Homo sapiens) (UniProt Q96RI1). Description: ATG_FXR_TRANS: Attagene TRANS-FACTORIAL HepG2 Assay for Farnesoid X Receptor (FXR) (AID 2282979; active means hit-call score of the fitted dose curve at least 0.9, where 1 is the maximum;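 further: hits raise reporter mRNA above DMSO so AC50 marks FXR activation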). The note with it: HepG2 Attagene TRANS FXR-GAL4 reporter transcription. A digest of the protocol:
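Read-out: fluorescent reporter transcripts quantified by capillary electrophoresis after RT-PCR of total RNA. Source cells were HepG2 transiently carrying chimeric NR-GAL4 plus GAL4-UAS reporter units, dosed 24 h. Activity fitted upward relative to DMSO baseline.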

Experiment [18] concerns the target Oxysterols receptor LXR-alpha (Homo sapiens) (UniProt Q13133). Description: ATG_LXRa_TRANS: Attagene TRANS-FACTORIAL HepG2 Assay for human Liver X Receptor alpha (LXRa) (AID 2282980; active means hit-call score of the fitted dose curve at least 0.9, where 1 is the maximum). The following applies: HepG2 Attagene TRANS reporter, LXRa transactivation. In outline: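 Read-out: reporter transcript levels by RT-PCR plus capillary electrophoresis, fluorescence intensity. Transiently transfected HepG2, exogenous NR-GAL4 chimera, GAL4-UAS reporters; 24 h compound exposure. Activity = increase over DMSO negative control.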

Values joined by “and” are separate entries in the source; they are usually repeats but may differ in a detail not shown here. Equal entries are not always repeated. Inconclusive results are not listed. Active and inactive are the calls of the source. How the source made its calls, unless noted: active means hit-call score of the fitted dose curve at least 0.9, where 1 is the maximum; inactive means score below 0.9.

Nuclear respiratory factor 1 (Homo sapiens), sequence (Q16656 whole entry, looked up): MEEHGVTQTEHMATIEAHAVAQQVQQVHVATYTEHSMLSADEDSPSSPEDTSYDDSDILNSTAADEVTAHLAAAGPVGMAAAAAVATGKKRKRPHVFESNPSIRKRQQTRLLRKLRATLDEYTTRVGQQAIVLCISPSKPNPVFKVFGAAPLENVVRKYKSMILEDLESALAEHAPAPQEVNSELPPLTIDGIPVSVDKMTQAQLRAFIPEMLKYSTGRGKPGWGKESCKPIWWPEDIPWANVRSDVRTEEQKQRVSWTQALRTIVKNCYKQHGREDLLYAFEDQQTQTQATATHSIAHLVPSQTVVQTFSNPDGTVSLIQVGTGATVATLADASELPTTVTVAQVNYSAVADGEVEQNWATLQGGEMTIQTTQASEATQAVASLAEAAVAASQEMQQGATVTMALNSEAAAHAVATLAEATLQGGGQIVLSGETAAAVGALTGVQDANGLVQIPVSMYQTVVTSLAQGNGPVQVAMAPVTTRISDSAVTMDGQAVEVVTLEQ
Myc proto-oncogene protein (Homo sapiens), sequence (P01106 whole entry, looked up): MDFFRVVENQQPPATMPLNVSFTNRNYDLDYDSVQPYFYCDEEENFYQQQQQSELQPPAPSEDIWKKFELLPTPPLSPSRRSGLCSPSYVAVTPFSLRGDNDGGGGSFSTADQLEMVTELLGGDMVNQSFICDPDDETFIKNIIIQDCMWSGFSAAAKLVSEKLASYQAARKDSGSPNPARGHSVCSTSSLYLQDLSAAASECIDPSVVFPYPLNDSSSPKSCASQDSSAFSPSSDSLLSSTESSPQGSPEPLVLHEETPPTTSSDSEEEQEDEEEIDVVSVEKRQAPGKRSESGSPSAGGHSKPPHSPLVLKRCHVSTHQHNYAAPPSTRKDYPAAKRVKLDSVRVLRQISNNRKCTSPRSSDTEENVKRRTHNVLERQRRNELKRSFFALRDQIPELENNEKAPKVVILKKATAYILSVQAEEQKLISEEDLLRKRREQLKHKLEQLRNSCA
Cellular tumor antigen p53 (Homo sapiens), sequence (P04637 whole entry, looked up): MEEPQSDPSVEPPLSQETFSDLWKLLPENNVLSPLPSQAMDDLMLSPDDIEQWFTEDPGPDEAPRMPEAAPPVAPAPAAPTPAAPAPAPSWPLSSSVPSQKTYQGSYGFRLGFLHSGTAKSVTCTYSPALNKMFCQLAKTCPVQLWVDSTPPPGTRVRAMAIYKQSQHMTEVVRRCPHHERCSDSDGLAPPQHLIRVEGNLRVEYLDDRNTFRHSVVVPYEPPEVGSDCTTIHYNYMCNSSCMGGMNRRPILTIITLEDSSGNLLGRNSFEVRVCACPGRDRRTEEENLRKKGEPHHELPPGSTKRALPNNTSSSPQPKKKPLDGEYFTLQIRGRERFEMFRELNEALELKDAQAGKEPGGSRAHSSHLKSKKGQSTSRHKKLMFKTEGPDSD
Transcriptional activator Myb (Homo sapiens), sequence (P10242 whole entry, looked up): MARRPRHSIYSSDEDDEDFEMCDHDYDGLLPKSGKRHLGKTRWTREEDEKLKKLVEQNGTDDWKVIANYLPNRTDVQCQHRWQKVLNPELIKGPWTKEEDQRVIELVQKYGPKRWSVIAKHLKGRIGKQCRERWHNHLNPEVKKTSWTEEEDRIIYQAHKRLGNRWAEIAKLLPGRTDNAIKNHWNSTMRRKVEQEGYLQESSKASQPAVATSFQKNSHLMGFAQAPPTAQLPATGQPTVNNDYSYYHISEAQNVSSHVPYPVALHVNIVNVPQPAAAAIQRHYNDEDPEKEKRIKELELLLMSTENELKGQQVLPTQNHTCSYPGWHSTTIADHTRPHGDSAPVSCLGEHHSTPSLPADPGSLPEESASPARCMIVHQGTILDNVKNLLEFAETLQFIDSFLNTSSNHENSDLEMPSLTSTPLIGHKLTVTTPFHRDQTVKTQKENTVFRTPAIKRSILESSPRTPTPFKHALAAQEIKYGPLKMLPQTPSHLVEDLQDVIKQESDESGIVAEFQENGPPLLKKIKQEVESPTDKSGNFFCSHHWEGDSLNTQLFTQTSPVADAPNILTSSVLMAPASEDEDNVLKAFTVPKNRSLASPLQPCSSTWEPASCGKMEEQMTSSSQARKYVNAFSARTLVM
Hepatocyte nuclear factor 4-alpha (Homo sapiens), sequence (P41235 whole entry, looked up): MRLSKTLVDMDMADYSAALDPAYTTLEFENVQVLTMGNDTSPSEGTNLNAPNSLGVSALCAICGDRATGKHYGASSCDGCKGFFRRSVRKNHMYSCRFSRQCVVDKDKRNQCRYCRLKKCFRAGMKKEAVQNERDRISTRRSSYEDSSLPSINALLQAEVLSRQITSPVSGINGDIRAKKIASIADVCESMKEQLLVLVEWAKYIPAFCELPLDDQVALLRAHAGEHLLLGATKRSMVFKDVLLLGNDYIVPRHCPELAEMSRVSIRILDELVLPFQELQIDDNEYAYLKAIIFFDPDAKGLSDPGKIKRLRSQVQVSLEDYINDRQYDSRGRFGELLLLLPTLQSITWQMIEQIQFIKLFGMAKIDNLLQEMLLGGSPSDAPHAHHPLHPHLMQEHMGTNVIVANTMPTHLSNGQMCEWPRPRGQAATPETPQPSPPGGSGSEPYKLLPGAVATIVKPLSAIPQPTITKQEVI
Nuclear receptor subfamily 4 group A member 2 (Homo sapiens), sequence (P43354 whole entry, looked up): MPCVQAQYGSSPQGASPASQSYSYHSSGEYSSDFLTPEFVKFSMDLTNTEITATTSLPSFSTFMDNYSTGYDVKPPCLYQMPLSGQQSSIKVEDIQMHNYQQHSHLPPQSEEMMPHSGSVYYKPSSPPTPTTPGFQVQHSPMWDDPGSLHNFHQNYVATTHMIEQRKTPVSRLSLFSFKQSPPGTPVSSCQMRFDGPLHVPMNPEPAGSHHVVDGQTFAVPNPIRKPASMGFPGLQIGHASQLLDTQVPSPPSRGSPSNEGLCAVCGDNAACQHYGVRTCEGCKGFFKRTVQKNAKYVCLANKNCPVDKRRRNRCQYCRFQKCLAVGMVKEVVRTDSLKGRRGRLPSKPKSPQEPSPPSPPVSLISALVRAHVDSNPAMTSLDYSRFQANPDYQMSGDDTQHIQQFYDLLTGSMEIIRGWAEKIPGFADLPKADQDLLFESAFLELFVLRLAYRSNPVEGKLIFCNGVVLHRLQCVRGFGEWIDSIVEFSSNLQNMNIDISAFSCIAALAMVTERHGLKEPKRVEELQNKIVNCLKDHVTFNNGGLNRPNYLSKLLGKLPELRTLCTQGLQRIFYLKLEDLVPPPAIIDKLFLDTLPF
Bile acid receptor (Homo sapiens), sequence (Q96RI1 whole entry, looked up, the tested form may be a part): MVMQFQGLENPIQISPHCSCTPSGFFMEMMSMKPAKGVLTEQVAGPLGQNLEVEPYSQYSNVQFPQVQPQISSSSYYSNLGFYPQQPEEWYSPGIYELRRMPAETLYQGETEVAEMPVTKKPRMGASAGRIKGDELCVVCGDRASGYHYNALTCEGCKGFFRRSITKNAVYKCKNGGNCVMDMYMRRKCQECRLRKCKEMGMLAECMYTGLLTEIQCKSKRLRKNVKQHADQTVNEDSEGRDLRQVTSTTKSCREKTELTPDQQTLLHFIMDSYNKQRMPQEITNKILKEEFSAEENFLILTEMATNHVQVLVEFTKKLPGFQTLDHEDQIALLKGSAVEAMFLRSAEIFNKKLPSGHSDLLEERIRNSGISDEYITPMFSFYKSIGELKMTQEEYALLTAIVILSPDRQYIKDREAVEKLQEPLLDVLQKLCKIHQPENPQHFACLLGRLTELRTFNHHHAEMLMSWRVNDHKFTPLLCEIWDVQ
Oxysterols receptor LXR-beta (Homo sapiens), sequence (P55055 whole entry, looked up, the tested form may be a part): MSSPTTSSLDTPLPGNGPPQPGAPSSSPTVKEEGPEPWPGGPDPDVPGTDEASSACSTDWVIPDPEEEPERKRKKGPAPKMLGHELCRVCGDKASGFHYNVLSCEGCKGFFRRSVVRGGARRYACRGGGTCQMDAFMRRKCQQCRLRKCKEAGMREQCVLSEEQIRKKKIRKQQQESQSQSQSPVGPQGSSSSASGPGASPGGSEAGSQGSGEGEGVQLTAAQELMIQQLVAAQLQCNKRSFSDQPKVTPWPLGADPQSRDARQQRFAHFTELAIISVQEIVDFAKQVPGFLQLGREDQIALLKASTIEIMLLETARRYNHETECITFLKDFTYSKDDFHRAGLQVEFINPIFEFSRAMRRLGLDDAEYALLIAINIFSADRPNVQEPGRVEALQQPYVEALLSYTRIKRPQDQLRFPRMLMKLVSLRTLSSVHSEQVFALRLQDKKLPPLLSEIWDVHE
Oxysterols receptor LXR-alpha (Homo sapiens), sequence (Q13133 whole entry, looked up, the tested form may be a part): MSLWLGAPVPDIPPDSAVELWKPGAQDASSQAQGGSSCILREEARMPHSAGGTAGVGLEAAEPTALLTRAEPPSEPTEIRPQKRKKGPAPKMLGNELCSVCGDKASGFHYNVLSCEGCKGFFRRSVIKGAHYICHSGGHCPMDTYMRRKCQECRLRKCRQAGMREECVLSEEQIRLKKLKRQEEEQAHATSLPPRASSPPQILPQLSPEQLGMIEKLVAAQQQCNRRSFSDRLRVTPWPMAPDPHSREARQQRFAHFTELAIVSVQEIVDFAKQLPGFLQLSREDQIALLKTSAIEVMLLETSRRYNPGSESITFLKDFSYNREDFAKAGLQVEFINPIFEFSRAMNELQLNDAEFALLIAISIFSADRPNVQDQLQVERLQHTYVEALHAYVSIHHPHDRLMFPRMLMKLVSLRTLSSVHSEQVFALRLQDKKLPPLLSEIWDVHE

On to `Cc1ccc(S(=O)(=O)C(I)I)cc1`, for which the outcome in [1], in experiment [2], in experiment [3] and in experiment [4] was inactive. Besides, the AC50 – broadly, the concentration giving half of the maximal activity seen – in [5] is 17.4 µM (active); in experiment [6] it was 7.84 µM (active); in experiment [7], 8.6 µM (active); in experiment [8] it was 8.6 µM (active); in experiment [9], 19.5 µM (active); in experiment [10] it was 15.9 µM (active). The AC50 in experiment [11] is 8.98 µM (active); in [12] it was 8.91 µM (active); in experiment [13], 1.85 µM (active); in experiment [14] it was 1.45 µM (active); in experiment [15], 3.06 µM (active).
For `NC(=O)C(F)(F)C(F)(F)C(F)(F)C(F)(F)C(N)=O`, the compound was classed as inactive in [1], in experiment [2], in experiment [5], in [6], in [7] and in experiment [8]. Moreover, the compound was classed as inactive in experiment [9], in [10], in experiment [12], in [13], in [14] and in [15].
`NCC(F)(F)C(F)(F)C(F)(F)C(F)(F)C(F)(F)C(F)(F)F`: the compound was called inactive in [2], in experiment [3], in experiment [5], in experiment [6], in [7] and in [8]. For the same compound, the call in experiment [9], in [10], in experiment [11], in [12], in [13] and in experiment [14] was inactive. In addition, the result in [15] was inactive.
Turning to `CC(C)(C)c1cc(CCC(=O)OCC(COC(=O)CCc2cc(C(C)(C)C)c(O)c(C(C)(C)C)c2)(COC(=O)CCc2cc(C(C)(C)C)c(O)c(C(C)(C)C)c2)COC(=O)CCc2cc(C(C)(C)C)c(O)c(C(C)(C)C)c2)cc(C(C)(C)C)c1O`, the outcome in [16], in [1], in [2], in [4], in [5] and in [6] was inactive. Also, the outcome in experiment [7], in experiment [8], in [9], in experiment [10] and in [11] was inactive.
Consider `CN(N=O)C(=O)N[C@@H]1[C@@H](O)[C@H](O)[C@@H](CO)O[C@@H]1O`, for which the outcome in experiment [17], in experiment [1], in experiment [2], in experiment [3], in experiment [5] and in experiment [6] was inactive. Further, the compound was called inactive in [7], in experiment [8], in [10], in [11] and in [12].
For the compound `O=C1C=CC(=O)N1c1ccccc1`, the outcome in experiment [1], in experiment [2], in experiment [3], in experiment [4], in experiment [5] and in experiment [6] was inactive. Further, the outcome in experiment [7], in [8], in experiment [9], in experiment [11] and in experiment [12] was inactive. In experiment [10], the AC50 was 53.8 µM (active).
Regarding `O=S(=O)(Cl)C(F)(F)C(F)(F)C(F)(F)C(F)(F)C(F)(F)C(F)(F)C(F)(F)C(F)(F)F`, the outcome in experiment [18], in experiment [2], in [3], in experiment [4], in experiment [5] and in experiment [6] was inactive. The compound was called inactive in [7], in [8], in [9], in [11], in experiment [12] and in experiment [13]. The AC50 in experiment [10] is 70.3 µM (active); in experiment [14], 45.8 µM (active) and 47.4 µM (active).

The values above are taken from PubChem BioAssay (EPA / NIEHS).
